In all, about 52,000 compounds went through this assay and about 1,700 (3.3%) were called active. The entries come from a sample that favours actives as a whole. A number with no mark means an inactive call. Rule as the data show it: active = survival mostly below about 52% (no sharp cut-off); inactive = mostly above about 56%.
The compounds below were run on Wild type (assay: S. aureus survival, RN4220 and DeltatarO strains – OD600, teichoic acid synthesis inhibitors, primary screen (AID 463173)). Settings: S. aureus RN4220 wild type/DeltatarO growth, OD600, 18 h, active compounds read low, screened at 18.75 µg/mL (by protocol).

Structure (SMILES) | survival
Cc1nnc(SCc2cc(=O)n3c(C)cccc3n2)s1 | 81%
Cc1cc2c(cc1C)-n1c(-c3ccccc3)c3c(=O)n(C)c(=O)n(C)c3c1C(c1ccco1)N2 (stereo not drawn) | 88%
CC(=O)N1CCC2(CC1)OC(=O)C(C)=C2C(=O)NCc1ccccc1Cl | 70%
Nc1cccc(Cl)c1N1CCOCC1 | 110%
COc1ccc2c(c1)c1c(c(=O)n(Cc3ccccc3)c(=O)n1CC(=O)Nc1ccccc1F)n2C | 129%
CCCn1c(SCC(=O)c2ccc3c(c2)OCCO3)nnc1-c1ccco1 | 100%
CCc1cccc(NC(=O)CCn2nc(C)cc2C)c1 | 77%
CC(C)c1ccc(Nc2c(-c3ccccn3)nc3ccccn23)cc1 | -21% (active)
O=C1c2ccccc2-c2onc3c(Br)cc(NC4CCCCC4)c1c23 | 86%
CC1CCCCN1c1c(S(=O)(=O)c2ccc(Cl)cc2)cnc2ccccc12 (stereo not drawn) | 3% (active)
O=C(c1cccs1)c1cn(CCOc2ccc(Cl)cc2)c2ccccc12 | 80%
Cc1ccc(C)c(N2CCN(S(=O)(=O)c3cc(-c4cc(C)no4)ccc3C)CC2)c1 | 73%
Cc1ccc2[nH]c3c(=O)n(CC(=O)N(C)Cc4ccccc4)ncc3c2c1 | -3% (active)
Cc1cccc(OC(C)C(=O)Nc2nonc2-c2ccc(Br)cc2)c1C (stereo not drawn) | 94%
O=C(CN1C(=O)CSC1=O)NC1CCCCC1 | 104%
O=C1NCN(c2ccccc2)C12CCN(c1nnnn1-c1ccccc1)CC2 | 102%
Cc1cc(OCC(=O)NCC2(N3CCN(C)CC3)CCCCC2)cc(C)c1Cl | 80%
COc1ccc2c(c1)c1c(c(=O)n(Cc3ccccc3)c(=O)n1CC(=O)Nc1ccc(C)cc1C)n2C | -4% (active)
CCOc1ccc(CCNC(=O)Cn2c(C)c3cnn(-c4ccccc4)c(=O)c3c2C)cc1 | 95%
COc1ccc(/C=C\C(=O)NC2CC(=O)N(c3ccccc3)C2)cc1OC (stereo not drawn) | 134%
Cc1ccc(NC(=O)C(Cc2c[nH]c3ccccc23)NC(=O)OCC(C)C)cc1 (stereo not drawn) | 54%
Fc1ccc(-n2ncc3c(NCCC4=CCCCC4)ncnc32)cc1 | 59%
CCOC(=O)c1c(C)oc2nc(C)nc(N3CCN(c4ccccc4)CC3)c12 | 68%
COc1ccc(S(=O)(=O)c2c(Nc3ccc(C)cc3)sc(C(=O)c3ccc4c(c3)OCO4)c2N)cc1 | 143%
COc1cccc(Nc2nc(-c3ccccc3)c3cc(C)ccc3n2)c1 | 9% (active)

Structure (SMILES) | survival
CCOC(=O)c1sc2ccccc2c1S(=O)(=O)Nc1ccc(C(C)=O)cc1 | 90%
CC(=O)N1N=C(c2ccccc2)CC1c1ccccc1 (stereo not drawn) | 104%
Cc1ccc(NC(=O)c2cccc(NC(=O)N3CCSc4ncccc43)c2)cc1F | 92%
Cc1cccc(C(=O)Nc2cccc(OCc3cc(=O)n4cccc(C)c4n3)c2)c1 | 76%
CCCCNc1nc2c(c(=O)n(Cc3ccc(Cl)cc3)c(=O)n2C)n1C | 70%
COc1cccc(Nc2sc(C(=O)c3ccc(Cl)cc3)c(N)c2C(=O)NCCc2ccc(OC)c(OC)c2)c1 | 75%
COC(=O)c1ccc(Cn2nnc3sc4c(c3c2=O)CCC(C)C4)cc1 (stereo not drawn) | 75%
CCOC(=O)c1ccccc1NC(=O)CSc1ncc(CO)n1Cc1ccc(C)cc1 | 90%
O=C(c1ccc2c(Cl)c3c(nc2c1)CCCC3)N1CCN(c2ccccc2)CC1 | 0% (active)
COc1ccc(CCNC(=O)c2ccc(Cn3c(=O)c4ccccc4n(Cc4ccccc4Cl)c3=O)cc2)cc1OC | 95%
COc1cccc(-n2c(C)nc3c(cnn3-c3ccc(C)c(C)c3)c2=O)c1 | 54%
CCN(C(=O)CSc1nc2ccccc2n1Cc1cc(C)ccc1C)c1ccccc1 | 72%
COc1ccc(Cn2c(=O)c3ccccc3n3c(-c4cccc(OC)c4OC)nnc23)cc1 | 87%
Cc1cc(Sc2ccc(Cl)cc2)nc2ccccc12 | 50%
CCOc1cc(C(=O)Nc2ccc3nc(N4CCN(C)CC4)cc(C)c3c2)cc(OCC)c1OCC | 134%
CC(=O)Nc1ccc(C(=O)Nc2ccc3c(c2)N(C2CCCC2)C(=O)c2ccccc2S3)cc1 | -6% (active)
O=C(CN1C(=O)C2(SCC(=O)N2c2ccc(F)c(F)c2)c2ccccc21)Nc1cccc(Cl)c1 (stereo not drawn) | 68%
COc1ccccc1CCNC(=O)C(C)Sc1nc(-c2ccccc2)cc(C(F)(F)F)n1 (stereo not drawn) | 53%
CC(C)S(=O)(=O)c1oc(-c2ccc(F)cc2)nc1S(=O)(=O)c1ccc(F)cc1 | 26%
O=C(OCc1cc(=O)n2nc(C3CCCCC3)sc2n1)c1ccccc1Cl | 59%
COc1cccc(CC(=O)Nc2ccc(-c3nc4ccccc4s3)cc2)c1 | -3% (active)
COc1ccccc1CNC(=O)c1cccn1-c1nnc(N2CCCCC2)s1 | 10% (active)
COc1ccc(CNC(=O)c2cc3oc4ccccc4c3n2C)cc1OC | 64%
Cc1ccc(Cl)cc1NC(=O)CN1C(=O)C(C)(C)c2cc(S(=O)(=O)N3CCCCC3)ccc21 | 1% (active)
CCOC(=O)c1cc(-c2ccccc2)n(CC(=O)Nc2cc(Cl)c(OC)cc2OC)c1C | 128%

Structure (SMILES) | survival
Cc1ccc(-n2c(SCCC(C)C)nc3sc4c(c3c2=O)CC(C)(C)OC4)cc1 | 76%
O=C(CSc1ncc2c(n1)-c1ccccc1N(Cc1ccccc1)S2(=O)=O)Nc1ccccc1 | -6% (active)
Cc1nn(C(=O)c2cccc([N+](=O)[O-])c2C)c(C)c1S(=O)(=O)N1CCCCCC1 | -4% (active)
O=C(CCS(=O)(=O)c1ccc(Br)cc1)Nc1ccc(F)cc1F | 53%
CCc1ccc(NC(=O)CN(c2cc(C)cc(C)c2)S(=O)(=O)c2c(C)[nH]c(=O)[nH]c2=O)cc1 | 68%
Cc1ccc(C)c(NC(=O)Cn2c(=O)n(CCCS(=O)(=O)C3CCCCC3)c(=O)c3ccccc32)c1 | 119%
CCOc1ccc(C(=O)NCCc2sc(-c3ccc(F)cc3)nc2C)cc1 | 97%
Cc1ccc2nc(Cl)c3cc(C(=O)NC4CCC(C)CC4)sc3c2c1 (stereo not drawn) | 72%
CCc1ccc(CNC(=O)CCCn2ccc3cc(S(=O)(=O)N4CCCC4)ccc32)cc1 | 63%
COc1ccccc1CCNC(=O)c1cccn1-c1nnc(N2CCCCC2)s1 | 87%
Cc1ccc(CNC(=O)CCc2c(C)nn(-c3ccc(N4CCOCC4)nn3)c2C)cc1 | 135%
O=C(NCc1ccc(Cl)cc1)c1cc2ccc3cccnc3c2[nH]1 | 49%
CCOCCc1nn2c(=O)cc(COC(=O)c3ccccc3OC)nc2s1 | 78%
Cc1nn(C(=O)c2ccc(Br)cc2)c(C)c1Sc1ccccc1 | -4% (active)
COc1ccc2c(CNCc3cccs3)c(C(=O)O)n(Cc3ccccc3F)c2c1 | 89%
CCOc1ccc(C(=O)N2CCC(c3ccncc3)CC2)cc1 | 78%
COc1cc(Cl)c(C)cc1NC(=O)c1cnn(-c2ccc(C)cc2)c1-n1cccc1 | 65%
CC(C)C1N(c2ccccc2)CCN1c1ccccc1 | 110%
CCC(C(=O)Nc1cc(F)ccc1F)n1nc(-c2cc(C)ccc2C)ccc1=O (stereo not drawn) | 75%
CCC(Sc1nc(-c2ccccc2F)nc2c1Cc1c(CO)cnc(C)c1O2)C(=O)Nc1cc(C)ccc1C (stereo not drawn) | 87%
O=C(O)CCC(=O)N1CCc2cc(S(=O)(=O)NCc3ccc(F)cc3)ccc21 | 85%
CCOC(=O)c1ccccc1NC(=O)c1ccncc1 | 94%
CCCN1C(=O)c2[nH]nc(-c3ccccc3O)c2C1c1ccc(OCc2ccccc2)c(OC)c1 (stereo not drawn) | 64%
COc1cccc(-c2ncnn2-c2sc3c(c2C#N)CCCCC3)c1OC | 72%
COC(=O)c1sc2cccc(F)c2c1S(=O)(=O)Nc1cc(C)c(Cl)cc1OC | 85%

Structure (SMILES) | survival
O=C(Nc1ccc(Cl)cc1)C1CCN(S(=O)(=O)c2ccc(Br)s2)CC1 | 60%
COc1cccc(Cn2c(=O)cc(C)c3c(C)nn(C)c32)c1 | 85%
CN(c1ccccc1)S(=O)(=O)c1ccc(NC(=O)c2nc(S(C)(=O)=O)ncc2Cl)cc1 | 2% (active)
COc1ccc(-c2noc(CN(C(C)C)S(=O)(=O)c3ccc(Br)cc3)n2)cc1 | 81%
CN(Cc1ccco1)C(=O)c1ccc2c(c1)N(Cc1ccccc1F)C(=O)c1ccccc1S2 | 115%
O=C(Cn1c(=O)n(CCc2ccccc2)c(=O)c2cccnc21)Nc1ccc(F)cc1 | 80%
CC(C)(C)C(=O)Nc1nnc2n1CCS2 | 77%
CCCS(=O)(=O)NCCc1sc2nc(-c3ccc(F)cc3)nn2c1C | 60%
CCc1cccc(CC)c1NC(=O)CN(C)S(=O)(=O)c1ccc2c(c1)n(C)c(=O)c(=O)n2C | 81%
COc1ccc(-c2nnn3c2nc(N2CCCC(C)C2)c2ccccc23)cc1 (stereo not drawn) | 0% (active)
Cc1ccc(Nc2nc3ccccc3c3nncn23)cc1C | 3% (active)
CCOc1ccc(-n2c(SCc3nc(-c4ccccc4C)no3)nnc2-c2ccccc2)cc1 | 84%
Cc1ccc2oc(=O)n(CCNC(=O)Nc3ccc(C)c(F)c3)c2c1 | 108%
O=C(CCCn1c(=O)c2cccn2c2ccccc21)NCc1ccccc1Br | 55%
COc1ccc(NC(=O)c2cc3c(C)nn(-c4ccccc4)c3s2)c(OC)c1 | 63%
Cc1nc2ccccn2c(=O)c1NC(=O)c1ccccc1Cl | 129%
CCOC(=O)c1cnc2c(C)c(Cl)ccc2c1NCCc1ccc(OC)c(OC)c1 | 4% (active)
COc1ccc(-c2nc3ccccc3n2Cc2ccc(C(C)C)cc2)cc1 | -8% (active)
O=C(CCSCc1ccccc1Cl)NCc1ccc(F)cc1Cl | 0% (active)
CCc1ccc(OCC(=O)Nc2ccc3c(c2)c2ccccc2n3CC)c(Br)c1 | -6% (active)
CCc1ccccc1NC(=O)CSc1nnc(CC)c(CC)n1 | 74%
C=Cc1ccc(Cn2c(C(=O)O)c(CNCc3cc(Br)ccc3OC)c3ccc(C)cc32)cc1 | 99%
CCCCn1c(C)nc2ccccc21 | 99%
